Values joined by “and” are separate entries in the source; they are usually repeats but may differ in a detail not shown here. Equal entries are not always repeated. Structures can show the parent of a compound that is named as a salt. The campaign covered roughly 5,800 compounds. About 620 (11%) showed activity. For the sample, actives were picked, then their nearest neighbours and some compounds at random. Unmarked numbers belong to inactive results.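 How the source made its calls: active = score above a cut-off or among the top three wells of a plate; in these data no inactive exceeds 0.85.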
Test system: primary human hepatic stellate cells (donor 1)
Test: scaled lipid accumulation score (0 = DMSO-like, 1 = nortriptyline-like); higher = stronger HSC inactivation (lipid re-accumulation), active = hit call of the paper
Details: 48 h
[1] = library stock concentration: 10 mM
[2] = library stock concentration: 1 mM
[3] = library stock concentration: 3.33 mM
[4] = library stock concentration: 80 uM
[5] = library stock concentration: 400 uM
[6] = library stock concentration: 2 mM

## CCN(c1ccccc1)c1cc(=NC)n(C)c(C)n1
[1]
  scaled lipid accumulation score: ≤ 0

## CN(C)CCCCCCOc1ccc(-n2ccnc2)cc1
[2]
  scaled lipid accumulation score: 0.054 and 0.003

## NC(N)=N[C@@H](CCC(=O)O)C(=O)O [alpha-Guanidinoglutaric acid]
[1]
  scaled lipid accumulation score: ≤ -0.007

## NC(N)=N[C@@H](CCC(=O)O)C(=O)O [.alpha.-Guanidinoglutaric Acid]
[2]
  scaled lipid accumulation score: ≤ 0

## O=C(Nc1cccc(C(F)(F)F)c1)Nc1cc(S(=O)(=O)NC2CC2)ccc1-c1ccsc1
[3]
  scaled lipid accumulation score: 0.022
[1]
  scaled lipid accumulation score: 0.632

## OC(CC1c2ccccc2-c2cncn21)C1CCCCC1 (stereo not drawn)
[3]
  scaled lipid accumulation score: ≤ -0.009
[1]
  scaled lipid accumulation score: 0.209

## Cc1ccc(Nc2c(F)cccc2Cl)c(CC(=O)O)c1 [Lumiracoxib]
[3]
  scaled lipid accumulation score: ≤ 0
[1]
  scaled lipid accumulation score: 0.025

## Cc1ccc(Nc2c(F)cccc2Cl)c(CC(=O)O)c1
[1]
  scaled lipid accumulation score: ≤ 0

## CCCCC[C@H](O)/C=C/[C@@H]1c2cc(CCCCC(=O)O)n(-c3ccccc3)c2C[C@H]1O [Piriprost (potassium salt)]
[2]
  scaled lipid accumulation score: ≤ 0

## O=c1c2ccccc2nc2n1CCc1c-2[nH]c2ccccc12 [Rutaecarpine] [listing 1 of 2 here]
[1]
  scaled lipid accumulation score: 0.975 (active)

## O=c1c2ccccc2nc2n1CCc1c-2[nH]c2ccccc12 [Rutaecarpine] [listing 2 of 2 here]
[3]
  scaled lipid accumulation score: ≤ 0
[1]
  scaled lipid accumulation score: 0.58

## CN1CCc2ccccc2Cc2[nH]c3ccccc3c2CC1
[1]
  scaled lipid accumulation score: 0.244

## CCC(CC)(NC(=O)C(C)C)C(=O)N[C@@H](CCCN=C(N)N)C(=O)NC1(C(=O)NC(c2ccc(F)cc2)c2ccc(F)cc2)CCCC1
[3]
  scaled lipid accumulation score: ≤ -0.009
[1]
  scaled lipid accumulation score: ≤ 0

## Cc1cnc(-c2cc(N3CCN(C(=O)CCS(C)(=O)=O)CC3)ncc2Cl)c(C)c1
[3]
  scaled lipid accumulation score: ≤ 0
[1]
  scaled lipid accumulation score: ≤ 0

## CCC(C)[C@H](NC(=O)[C@H](CCCCN)NC(=O)[C@H](CCCCN)NC(=O)[C@H](C)NC(=O)[C@H](CC(C)C)NC(=O)[C@H](C)NC(=O)[C@H](C)NC(=O)[C@H](CC(C)C)NC(=O)[C@H](C)NC(=O)[C@H](CCCCN)NC(=O)[C@H](CC(C)C)NC(=O)[C@H](CC(N)=O)NC(=O)[C@@H](N)[C@@H](C)CC)C(=O)N[C@@H](CC(C)C)C(N)=O (stereo partly drawn) [Mastoparan]
Library stock concentration: 3 mM
  scaled lipid accumulation score: ≤ -0.012

## c1cncc(CN2CCC(n3ncc4c(N5CCOCC5)nc(-c5ccc6[nH]ccc6c5)nc43)CC2)c1
[3]
  scaled lipid accumulation score: 1.19 (active)
[1]
  scaled lipid accumulation score: 1.19 (active)

## COC(=O)Nc1ccc(-c2nc(N3CCOCC3)c3cnn(C4CCN(C(=O)OC)CC4)c3n2)cc1
[3]
  scaled lipid accumulation score: ≤ 0
[1]
  scaled lipid accumulation score: ≤ 0

## CNC(=O)Nc1ccc(-c2nc(N3CC4CCC(C3)O4)c3cnn(C4CCC5(CC4)OCCO5)c3n2)cc1
[4]
  scaled lipid accumulation score: ≤ 0
[5]
  scaled lipid accumulation score: 0.006
[6]
  scaled lipid accumulation score: ≤ 0
[3]
  scaled lipid accumulation score: ≤ 0
[1]
  scaled lipid accumulation score: 0.733 and 0.772

## CN(C)[C@@H]1C(O)=C(C(=O)NCNCCCC[C@H](N)C(=O)O)C(=O)[C@@]2(O)C(O)=C3C(=O)c4c(O)cccc4[C@@](C)(O)[C@H]3C[C@@H]12 [Lymecycline]
  scaled lipid accumulation score: 0.003

## C[C@@H](N)c1ccc(C(=O)Nc2ccnc3[nH]ccc23)cc1
[4]
  scaled lipid accumulation score: ≤ -0.009
[5]
  scaled lipid accumulation score: ≤ -0.009
[6]
  scaled lipid accumulation score: 0.069

## CC(C)(C)OC(=O)Nc1cccc2[nH]ccc12 [(1H-Indol-4-yl)-Carbamic Acid tert-butyl ester]
[2]
  scaled lipid accumulation score: ≤ 0

## C[C@@H](N)c1ccc(C(=O)Nc2ccnc3[nH]ccc23)cc1.Cl.Cl
[1]
  scaled lipid accumulation score: 1.13 (active)

## CCCCCCCCCCCCCC=CC(O)C(COP(=O)(O)O)NC(=O)CCCCCCC (stereo not drawn) [C-8 Ceramide-1-phosphate]
[2]
  scaled lipid accumulation score: ≤ 0

## Nc1nc(F)nc2c1ncn2[C@@H]1O[C@H](COP(=O)(O)O)[C@@H](O)[C@@H]1O [Fludarabine Phosphate]
[3]
  scaled lipid accumulation score: 0.514
[1]
  scaled lipid accumulation score: 0.748

## CN1CCN(C(c2ccccc2)c2ccccc2)CC1 [Cyclizine hydrochloride]
  scaled lipid accumulation score: 0.648

## CN1CCN(C(c2ccccc2)c2ccc(Cl)cc2)CC1 (stereo not drawn) [Chlorcyclizine hydrochloride]
  scaled lipid accumulation score: 0.377
Library stock concentration: 5.9 mM
  scaled lipid accumulation score: 0.391

## CN1CCCN(C(c2ccccc2)c2ccc(Cl)cc2)CC1.Cl.Cl (stereo not drawn) [Homochlorcyclizine dihydrochloride]
  scaled lipid accumulation score: 0.879 (active)

## CN1CCN(C(c2ccccc2)c2ccccc2)CC1 [Cyclizine]
Library stock concentration: 7.5 mM
  scaled lipid accumulation score: 0.186
[1]
  scaled lipid accumulation score: 0.521

## CN1CCN(C(c2ccccc2)c2ccccc2)CC1 [Cyclizine 2HCl]
[3]
  scaled lipid accumulation score: ≤ 0
[1]
  scaled lipid accumulation score: 0.742

## [Cl-].[Li+] [Lithium Chloride]
[1]
  scaled lipid accumulation score: ≤ -0.07

## COC(=O)C1=C(C)NC(C)=C(C(=O)OC)C1c1cccc(NC(=O)NCCCN2CCC(c3cccc(OC)c3)CC2)c1
[1]
  scaled lipid accumulation score: 0.68

## COc1cc(N2CCN(C)CC2)ccc1Nc1nc(N)c(C(=O)c2c(Cl)cccc2Cl)s1
[4]
  scaled lipid accumulation score: 0.02
[5]
  scaled lipid accumulation score: ≤ -0.009
[6]
  scaled lipid accumulation score: 0.155
[1]
  scaled lipid accumulation score: 0.8

## CC1CCN(c2cc(N3CCN(C)CC3)ccc2NC(=O)c2cc(C#N)c[nH]2)CC1 [listing 1 of 2 here]
[1]
  scaled lipid accumulation score: 1.32 (active)

## CC1CCN(c2cc(N3CCN(C)CC3)ccc2NC(=O)c2cc(C#N)c[nH]2)CC1 [listing 2 of 2 here]
[4]
  scaled lipid accumulation score: 0.044
[5]
  scaled lipid accumulation score: ≤ -0.016
[6]
  scaled lipid accumulation score: ≤ -0.016

## CCCC/C=C/C=C/C=C/CCCCCCCC(=O)OC [9(Z),11(E),13(E)-Octadecatrienoic Acid methyl ester]
[2]
  scaled lipid accumulation score: ≤ 0

## CC(=O)c1cc2c(cc1O)OC(C)(C)C=C2 [Eupatoriochromene]
[1]
  scaled lipid accumulation score: 0.066

## Nc1ncnc2c1c(-c1cccc(OCc3ccccc3)c1)cn2[C@H]1C[C@@H](CN2CCC2)C1
[3]
  scaled lipid accumulation score: 0.894 (active)
[1]
  scaled lipid accumulation score: 1.01 (active)

## Nc1ncnc2c1c(-c1cccc(OCc3ccccc3)c1)cn2C1CC(CN2CCCC2)C1 (stereo not drawn)
[1]
  scaled lipid accumulation score: 0.36

## Nc1ncnc2c1c(-c1cccc(OCc3ccccc3)c1)cn2[C@H]1C[C@H](CN2CCCC2)C1
[3]
  scaled lipid accumulation score: 1.09 (active)

## C=CC(=O)N1CCC[C@@H](n2nc(-c3ccc(Oc4ccccc4)cc3)c3c(N)ncnc32)C1
[4]
  scaled lipid accumulation score: ≤ -0.009
[5]
  scaled lipid accumulation score: 0.313
[6]
  scaled lipid accumulation score: 0.033
[3]
  scaled lipid accumulation score: ≤ 0
[1]
  scaled lipid accumulation score: ≤ 0 and 0.22

## Nc1ncnc2c1c(-c1ccc(Oc3ccccc3)cc1)cn2C1CCCC1
[1]
  scaled lipid accumulation score: ≤ -0.07

## Nc1ncnc2c1c(-c1cccc(OCc3ccccc3)c1)cn2C1CC(CN2CCC2)C1 (stereo not drawn)
[4]
  scaled lipid accumulation score: 0.167
[5]
  scaled lipid accumulation score: 0.351
[6]
  scaled lipid accumulation score: 0.67
[1]
  scaled lipid accumulation score: 0.657
